From PMC5349851, “Combinatorial bZIP dimers display complex DNA-binding specificity landscapes”

Assays:
Experiment in all cases: SELEX-seq (CSI, HT-SELEX, round 3); SELEX-seq: 1x PBS (10 mM phosphate, 137 mM NaCl, 2.7 mM KCl) pH 7.6, 2.5 mM DTT, 50 ng/ul poly dI-dC, 0.1% BSA, 50 nM biotinylated bZIP (1:3 with partner for heterodimers), 100 nM library, room temperature, 1 h, 3 rounds; high values mean tight binding
Conditions in all cases: protein: recombinant;recombinant; copies: 1;1; dsDNA, one strand shown
[1] = target: T1, JUNB;DBP (Homo sapiens;Homo sapiens, UniProt P17275;Q10586 259-332;246-324, |)
T1 sequence 1: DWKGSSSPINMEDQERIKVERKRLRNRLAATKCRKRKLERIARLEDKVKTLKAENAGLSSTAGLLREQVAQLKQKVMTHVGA
T1 sequence 2: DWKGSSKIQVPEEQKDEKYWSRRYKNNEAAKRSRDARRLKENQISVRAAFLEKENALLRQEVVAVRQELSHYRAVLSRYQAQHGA

[2] = target: T2, BATF;ATF3 (Homo sapiens;Homo sapiens, UniProt Q16520;P18847 17-90;77-150, |)
T2 sequence 1: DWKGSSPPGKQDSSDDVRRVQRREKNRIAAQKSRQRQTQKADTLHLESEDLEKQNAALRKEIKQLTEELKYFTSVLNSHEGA
T2 sequence 2: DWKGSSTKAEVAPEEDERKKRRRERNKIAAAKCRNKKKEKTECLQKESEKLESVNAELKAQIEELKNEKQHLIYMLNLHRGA

[3] = target: BATF;CEBPA (Homo sapiens;Homo sapiens, UniProt Q16520;P49715 17-90;273-345, |)
Chain of BATF;CEBPA (P49715 other isoform, or with tags, fused parts or gaps |): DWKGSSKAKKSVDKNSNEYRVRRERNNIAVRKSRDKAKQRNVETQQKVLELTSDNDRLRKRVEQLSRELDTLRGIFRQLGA

[4] = target: T3, FOSL1;ATF3 (Homo sapiens;Homo sapiens, UniProt P15407;P18847 96-169;77-150, |)
T3 sequence 1: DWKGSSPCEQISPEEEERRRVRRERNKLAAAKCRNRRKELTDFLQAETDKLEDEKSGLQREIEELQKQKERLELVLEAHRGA
T3 sequence 2: T2 sequence 2

[5] = target: FOSL1;CEBPA (Homo sapiens;Homo sapiens, UniProt P15407;P49715 96-169;273-345, |)
[6] = target: FOSL1;JUN (Homo sapiens;Homo sapiens, UniProt P15407;P05412 96-169;243-316, |)
[7] = target: T4, FOSL1;BATF3 (Homo sapiens;Homo sapiens, UniProt P15407;Q9NR55 96-169;26-99, |)
T4 sequence 1: T3 sequence 1
T4 sequence 2: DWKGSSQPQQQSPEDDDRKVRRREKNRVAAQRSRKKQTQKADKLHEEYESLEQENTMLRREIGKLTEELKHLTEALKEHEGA

[8] = target: FOS;ATF3 (Homo sapiens;Homo sapiens, UniProt P01100;P18847 128-201;77-150, |)
Chain of FOS;ATF3 (P01100 other isoform, or with tags, fused parts or gaps |, chain 1 of 2, one chain of several): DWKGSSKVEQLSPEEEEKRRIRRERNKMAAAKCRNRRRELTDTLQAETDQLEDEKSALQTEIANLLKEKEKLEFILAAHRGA

[9] = target: FOS;ATF4 (Homo sapiens;Homo sapiens, UniProt P01100;P18848 128-201;269-346, |)
Chain of FOS;ATF4 (P01100 other isoform, or with tags, fused parts or gaps |, chain 1 of 2): as the sequence (P01100 other isoform, or with tags, fused parts or gaps |, chain 1 of 2, one chain of several) above
Chain of FOS;ATF4 (P18848 other isoform, or with tags, fused parts or gaps |, chain 2 of 2): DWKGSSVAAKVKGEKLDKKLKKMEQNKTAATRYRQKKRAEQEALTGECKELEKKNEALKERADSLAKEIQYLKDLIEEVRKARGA

[10] = target: FOS;BATF3 (Homo sapiens;Homo sapiens, UniProt P01100;Q9NR55 128-201;26-99, |)
Chain of FOS;BATF3 (P01100 other isoform, or with tags, fused parts or gaps |): as the sequence (P01100 other isoform, or with tags, fused parts or gaps |, chain 1 of 2, one chain of several) above

[11] = target: FOS;ATF2 (Homo sapiens;Homo sapiens, UniProt P01100;P15336 128-201;343-417, |)
Chain of FOS;ATF2 (P01100 other isoform, or with tags, fused parts or gaps |, chain 1 of 2): as the sequence (P01100 other isoform, or with tags, fused parts or gaps |, chain 1 of 2, one chain of several) above
Chain of FOS;ATF2 (P15336 other isoform, or with tags, fused parts or gaps |, chain 2 of 2): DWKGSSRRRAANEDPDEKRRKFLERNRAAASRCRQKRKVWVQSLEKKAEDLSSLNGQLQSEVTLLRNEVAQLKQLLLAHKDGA

[12] = target: FOS;DBP (Homo sapiens;Homo sapiens, UniProt P01100;Q10586 128-201;246-324, |)
Chain of FOS;DBP (P01100 other isoform, or with tags, fused parts or gaps |): as the sequence (P01100 other isoform, or with tags, fused parts or gaps |, chain 1 of 2, one chain of several) above

[13] = target: T5, ATF5;CEBPG (Homo sapiens;Homo sapiens, UniProt Q9Y2D1;P53567 199-275;52-130, |)
T5 sequence 1: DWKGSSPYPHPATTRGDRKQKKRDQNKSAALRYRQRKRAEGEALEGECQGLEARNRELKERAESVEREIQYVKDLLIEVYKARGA
T5 sequence 2: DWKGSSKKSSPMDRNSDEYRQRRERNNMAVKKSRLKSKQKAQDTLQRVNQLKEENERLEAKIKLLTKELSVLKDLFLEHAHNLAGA

[14] = target: ATF5;CEBPA (Homo sapiens;Homo sapiens, UniProt Q9Y2D1;P49715 199-275;273-345, |)
[15] = target: ATF5;JUN (Homo sapiens;Homo sapiens, UniProt Q9Y2D1;P05412 199-275;243-316, |)
Chain of ATF5;JUN (P05412 other isoform, or with tags, fused parts or gaps |): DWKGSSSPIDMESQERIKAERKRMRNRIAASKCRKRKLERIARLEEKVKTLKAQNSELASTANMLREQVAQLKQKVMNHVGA

[16] = target: T6, ATF5;BATF3 (Homo sapiens;Homo sapiens, UniProt Q9Y2D1;Q9NR55 199-275;26-99, |)
T6 sequence 1: T5 sequence 1
T6 sequence 2: T4 sequence 2

[17] = target: DDIT3;CEBPG (Homo sapiens;Homo sapiens, UniProt P35638;P53567 88-169;52-130, |)
Chain of DDIT3;CEBPG (P35638 other isoform, or with tags, fused parts or gaps |): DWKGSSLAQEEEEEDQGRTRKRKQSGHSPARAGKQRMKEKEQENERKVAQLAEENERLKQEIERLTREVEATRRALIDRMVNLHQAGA

[18] = target: MAFB;ATF4 (Homo sapiens;Homo sapiens, UniProt Q9Y5Q3;P18848 212-305;269-346, |)
Chain of MAFB;ATF4 (Q9Y5Q3 other isoform, or with tags, fused parts or gaps |, chain 1 of 2): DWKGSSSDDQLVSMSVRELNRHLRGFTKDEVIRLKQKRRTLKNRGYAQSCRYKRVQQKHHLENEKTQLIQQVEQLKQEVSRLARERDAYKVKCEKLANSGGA
Chain of MAFB;ATF4 (P18848 other isoform, or with tags, fused parts or gaps |, chain 2 of 2): as the sequence (P18848 other isoform, or with tags, fused parts or gaps |, chain 2 of 2) above

[19] = target: T7, BATF2;ATF3 (Homo sapiens;Homo sapiens, UniProt Q8N1L9;P18847 8-85;77-150, |)
T7 sequence 1: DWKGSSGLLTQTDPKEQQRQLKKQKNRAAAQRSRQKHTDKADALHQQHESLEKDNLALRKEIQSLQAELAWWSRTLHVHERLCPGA
T7 sequence 2: T2 sequence 2

[20] = target: BATF2;JUN (Homo sapiens;Homo sapiens, UniProt Q8N1L9;P05412 8-85;243-316, |)
Chain of BATF2;JUN (P05412 other isoform, or with tags, fused parts or gaps |): as the sequence (P05412 other isoform, or with tags, fused parts or gaps |) above

Sequence	binding signal [1]	binding signal [2]	binding signal [3]	binding signal [4]	binding signal [5]	binding signal [6]	binding signal [7]	binding signal [8]	binding signal [9]	binding signal [10]	binding signal [11]	binding signal [12]	binding signal [13]	binding signal [14]	binding signal [15]	binding signal [16]	binding signal [17]	binding signal [18]	binding signal [19]	binding signal [20]
ATGACGTAAT	0.727 relative CSI intensity (max = 1)	0.0836 relative CSI intensity (max = 1)	0.00231 relative CSI intensity (max = 1)	0.0529 relative CSI intensity (max = 1)	0.208 relative CSI intensity (max = 1)	0.0392 relative CSI intensity (max = 1)	0.0576 relative CSI intensity (max = 1)	0.0389 relative CSI intensity (max = 1)	0.0605 relative CSI intensity (max = 1)	0.0787 relative CSI intensity (max = 1)	0.133 relative CSI intensity (max = 1)	0.614 relative CSI intensity (max = 1)	0.502 relative CSI intensity (max = 1)	0.488 relative CSI intensity (max = 1)	0.289 relative CSI intensity (max = 1)	0.0199 relative CSI intensity (max = 1)	0.437 relative CSI intensity (max = 1)	0.108 relative CSI intensity (max = 1)	0.00842 relative CSI intensity (max = 1)	0.116 relative CSI intensity (max = 1)
CCTGACGTCA	0.0067 relative CSI intensity (max = 1)	0.0203 relative CSI intensity (max = 1)	–	0.0517 relative CSI intensity (max = 1)	0.00677 relative CSI intensity (max = 1)	0.00953 relative CSI intensity (max = 1)	0.0211 relative CSI intensity (max = 1)	0.0295 relative CSI intensity (max = 1)	0.0251 relative CSI intensity (max = 1)	0.0279 relative CSI intensity (max = 1)	0.00727 relative CSI intensity (max = 1)	0.057 relative CSI intensity (max = 1)	0.072 relative CSI intensity (max = 1)	0.0673 relative CSI intensity (max = 1)	0.288 relative CSI intensity (max = 1)	0.0107 relative CSI intensity (max = 1)	0.0315 relative CSI intensity (max = 1)	0.182 relative CSI intensity (max = 1)	0.00318 relative CSI intensity (max = 1)	0.0191 relative CSI intensity (max = 1)
ATGATGCAAT	0.0471 relative CSI intensity (max = 1)	–	0.0115 relative CSI intensity (max = 1)	0.00412 relative CSI intensity (max = 1)	0.368 relative CSI intensity (max = 1)	0.00257 relative CSI intensity (max = 1)	0.00287 relative CSI intensity (max = 1)	0.0114 relative CSI intensity (max = 1)	0.00384 relative CSI intensity (max = 1)	–	–	0.0452 relative CSI intensity (max = 1)	0.687 relative CSI intensity (max = 1)	0.756 relative CSI intensity (max = 1)	0.0503 relative CSI intensity (max = 1)	0.00117 relative CSI intensity (max = 1)	0.574 relative CSI intensity (max = 1)	0.0202 relative CSI intensity (max = 1)	0.003 relative CSI intensity (max = 1)	0.00706 relative CSI intensity (max = 1)
ATGACGTCAT	1 relative CSI intensity (max = 1)	0.113 relative CSI intensity (max = 1)	0.00178 relative CSI intensity (max = 1)	0.156 relative CSI intensity (max = 1)	0.261 relative CSI intensity (max = 1)	0.478 relative CSI intensity (max = 1)	0.282 relative CSI intensity (max = 1)	0.117 relative CSI intensity (max = 1)	1 relative CSI intensity (max = 1)	1 relative CSI intensity (max = 1)	1 relative CSI intensity (max = 1)	0.887 relative CSI intensity (max = 1)	0.529 relative CSI intensity (max = 1)	0.516 relative CSI intensity (max = 1)	0.742 relative CSI intensity (max = 1)	0.681 relative CSI intensity (max = 1)	1 relative CSI intensity (max = 1)	0.336 relative CSI intensity (max = 1)	0.0121 relative CSI intensity (max = 1)	0.299 relative CSI intensity (max = 1)
ATGACGGAAT	0.0141 relative CSI intensity (max = 1)	0.019 relative CSI intensity (max = 1)	–	0.0493 relative CSI intensity (max = 1)	0.00381 relative CSI intensity (max = 1)	0.00225 relative CSI intensity (max = 1)	–	0.0362 relative CSI intensity (max = 1)	0.00272 relative CSI intensity (max = 1)	–	–	0.0179 relative CSI intensity (max = 1)	0.0428 relative CSI intensity (max = 1)	0.0438 relative CSI intensity (max = 1)	–	–	0.0328 relative CSI intensity (max = 1)	0.014 relative CSI intensity (max = 1)	–	0.00635 relative CSI intensity (max = 1)
ATGACGCAAT	0.162 relative CSI intensity (max = 1)	0.0223 relative CSI intensity (max = 1)	0.00768 relative CSI intensity (max = 1)	0.0466 relative CSI intensity (max = 1)	0.765 relative CSI intensity (max = 1)	0.0151 relative CSI intensity (max = 1)	–	0.0598 relative CSI intensity (max = 1)	0.0149 relative CSI intensity (max = 1)	0.00954 relative CSI intensity (max = 1)	0.00209 relative CSI intensity (max = 1)	0.194 relative CSI intensity (max = 1)	0.902 relative CSI intensity (max = 1)	0.864 relative CSI intensity (max = 1)	0.0554 relative CSI intensity (max = 1)	0.00351 relative CSI intensity (max = 1)	0.339 relative CSI intensity (max = 1)	0.0526 relative CSI intensity (max = 1)	0.00454 relative CSI intensity (max = 1)	0.0567 relative CSI intensity (max = 1)
